Data from PubChem BioAssay.
Active and inactive are the calls of the source.

How the values were obtained:
[1] = system: PRMT1 (protein arginine N-methyltransferase 1); assay: PRMT1 binders on small-molecule microarrays, primary screen, biochemical, small-molecule microarray, 635 nm fluorescence (AID 1088); details: small-molecule microarray binding, higher = more signal;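 also: binding of Prmt1 protein to compounds spotted on small-molecule microarray slides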
[2] = yeast growth modulation, basal conditions, primary screen, YJM789 clinical isolate, OD600, 24 h (AID 1089);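 also: growth of clinical yeast isolate S. cerevisiae YJM 789 seeded 1000 cells per well; test concentration not given here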; details: S. cerevisiae YJM789 growth, higher = more signal, called active from +8 up or from −8 down
[3] = fission yeast growth modulation, primary screen, strain 972, OD600, 24 h, no modulator (AID 1090);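 also: basal condition with compound alone and no growth modifier present; test concentration not given here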; details: S. pombe 972 growth, higher = more signal, called active from +8 up or from −8 down
[4] = S. cerevisiae growth modulation with rapamycin, primary screen, strain BY4716, OD600, 96 h (AID 1091); details: higher = more signal, called active from +8 up or from −8 down; also: test concentration not given here
[5] = biological target: Torsin-1A-interacting protein 2 (Homo sapiens) (UniProt Q8NFQ8); assay: LULL1 binders on small-molecule microarray, primary screen, cell lysate, human LULL1 lysate, 635/667 nm fluorescence (AID 1092); details: hLULL1 lysate binding, 635 nm fluorescence, higher = more signal;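 also: probe is lysate of COS7 cells overexpressing human LULL1; score merges per-feature 667 nm fluorescence with signal-to-noise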
[6] = E. coli growth modulation, two-sided OD650, primary screen, E. coli filamentation project, strain DRC41, 24 h (AID 1093); details: OD650, 24 h, higher = more signal, called active from +8 up or from −8 down;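 also: MC1000 strain lacking acrAB efflux and sulA so SOS filamentation is blocked; test concentration not given here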
[7] = small-molecule microarray binders of probe aLefty2, primary screen, biochemical, biotinylated probe, 635/667 nm fluorescence (AID 1094); details: higher = more signal;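 also: score merges spot fluorescence near 667 nm with spot signal-to-noise ratio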
[8] = system: Noggin (protein binding on small-molecule microarray); assay: Noggin binders on small-molecule microarray, primary screen, biochemical, 635/667 nm fluorescence (AID 1095); details: 635 nm fluorescence, higher = more signal;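 also: score merges 667 nm feature fluorescence with signal to noise over triplicate slides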
[9] = biological target: Neurogenic locus notch homolog protein 3 (Homo sapiens) (UniProt Q9UM47); assay: NOTCH3 binders on small-molecule microarray, primary screen, biochemical, 635/667 nm fluorescence (AID 1096); details: NOTCH3 binding, 635 nm fluorescence, higher = more signal
[10] = small-molecule microarray binders of probe aEGFR, primary screen, biochemical, biotinylated probe, 635/667 nm fluorescence (AID 1097); details: higher = more signal;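 also: probe is a biotinylated anti-EGFR antibody binding compounds printed on slides; score combines fluorescence near 667 nm and signal to noise of each spot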
[11] = system: Plasmodium falciparum Sir2 (PF13_0152, Sir2A); assay: pfSir2 binders on small-molecule microarrays, primary screen, biochemical, small-molecule microarray, 635 nm fluorescence (AID 1098); details: small-molecule microarray binding, fluorescence 635 nm; higher = more signal;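 also: score merges spot fluorescence intensity with its signal-to-noise ratio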
[12] = small-molecule microarray binders of probe aDKK1, primary screen, biochemical, biotinylated probe, 635/667 nm fluorescence (AID 1099); details: higher = more signal;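 also: score merges 667nm spot fluorescence with signal to noise across triplicate slides; reference of the scale not given here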
[13] = small-molecule microarray binders of probe aCHRDL2, primary screen, biochemical, biotinylated probe, 635/667 nm fluorescence (AID 1100); details: higher = more signal
[14] = splicing luciferase reporter signal modulators, primary screen, spliceosome inhibition project, cell-based, HEK293, splice +/- reporter (AID 1101); details: luminescence, 24 h, higher = more signal, called active from +8 up or from −8 down;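 also: HEK293 cells carrying a splicing-competent luciferase reporter gene; test concentration not given here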
[15] = biological target: Fibroblast growth factor 10 (Homo sapiens) (UniProt O15520); assay: FGF10 binders on small-molecule microarrays, primary screen, biochemical, small-molecule microarray, 635 nm fluorescence (AID 1102); details: FGF10 binding, fluorescence 635 nm, higher = more signal
[16] = system: glycogen synthase kinase-3 (GSK3A per assay name; protocol says GSK3B); assay: GSK3 binders on small-molecule microarrays, primary screen, biochemical, small-molecule microarray, 635 nm fluorescence, GSK3A (AID 1103); details: small-molecule microarray binding, fluorescence 635 nm; higher = more signal; also: the record names both GSK3A and GSK3B
[17] = biological target: Epidermal growth factor receptor (Homo sapiens) (UniProt P00533); assay: EGFR binders on small-molecule microarrays, primary screen, biochemical, small-molecule microarray, 635 nm fluorescence (AID 1104); details: EGFR binding, higher = more signal;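 also: score merges 667 nm emission intensity with spot signal to noise over triplicate slides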
[18] = biological target: Follistatin-related protein 3 (Homo sapiens) (UniProt O95633); assay: FSTL3 binders on small-molecule microarrays, primary screen, biochemical, small-molecule microarray, 635 nm fluorescence (AID 1105); details: FSTL3 binding, higher = more signal;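 also: score merges emission near 667 nm and signal to noise per printed spot across three slides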
[19] = biological target: Dickkopf-related protein 1 (Homo sapiens) (UniProt O94907); assay: DKK1 binders on small-molecule microarrays, primary screen, biochemical, small-molecule microarray, 635 nm fluorescence scan (AID 1106); details: DKK1 binding, higher = more signal;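 also: score merges emission near 667 nm with signal to noise over three replicate slides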
[20] = system: Inhibin beta A chain (activin A); assay: INHBA (activin A) binders on microarrays, primary screen, biochemical, small-molecule microarray, 635 nm fluorescence scan (AID 1107); details: small-molecule microarray binding, higher = more signal;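 also: mouse activin A protein probed at 4.33 µg/mL on printed slides; score merges bound-protein fluorescence near 667 nm with spot signal-to-noise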

Chain of Epidermal growth factor receptor (Homo sapiens) (P00533 whole entry, looked up): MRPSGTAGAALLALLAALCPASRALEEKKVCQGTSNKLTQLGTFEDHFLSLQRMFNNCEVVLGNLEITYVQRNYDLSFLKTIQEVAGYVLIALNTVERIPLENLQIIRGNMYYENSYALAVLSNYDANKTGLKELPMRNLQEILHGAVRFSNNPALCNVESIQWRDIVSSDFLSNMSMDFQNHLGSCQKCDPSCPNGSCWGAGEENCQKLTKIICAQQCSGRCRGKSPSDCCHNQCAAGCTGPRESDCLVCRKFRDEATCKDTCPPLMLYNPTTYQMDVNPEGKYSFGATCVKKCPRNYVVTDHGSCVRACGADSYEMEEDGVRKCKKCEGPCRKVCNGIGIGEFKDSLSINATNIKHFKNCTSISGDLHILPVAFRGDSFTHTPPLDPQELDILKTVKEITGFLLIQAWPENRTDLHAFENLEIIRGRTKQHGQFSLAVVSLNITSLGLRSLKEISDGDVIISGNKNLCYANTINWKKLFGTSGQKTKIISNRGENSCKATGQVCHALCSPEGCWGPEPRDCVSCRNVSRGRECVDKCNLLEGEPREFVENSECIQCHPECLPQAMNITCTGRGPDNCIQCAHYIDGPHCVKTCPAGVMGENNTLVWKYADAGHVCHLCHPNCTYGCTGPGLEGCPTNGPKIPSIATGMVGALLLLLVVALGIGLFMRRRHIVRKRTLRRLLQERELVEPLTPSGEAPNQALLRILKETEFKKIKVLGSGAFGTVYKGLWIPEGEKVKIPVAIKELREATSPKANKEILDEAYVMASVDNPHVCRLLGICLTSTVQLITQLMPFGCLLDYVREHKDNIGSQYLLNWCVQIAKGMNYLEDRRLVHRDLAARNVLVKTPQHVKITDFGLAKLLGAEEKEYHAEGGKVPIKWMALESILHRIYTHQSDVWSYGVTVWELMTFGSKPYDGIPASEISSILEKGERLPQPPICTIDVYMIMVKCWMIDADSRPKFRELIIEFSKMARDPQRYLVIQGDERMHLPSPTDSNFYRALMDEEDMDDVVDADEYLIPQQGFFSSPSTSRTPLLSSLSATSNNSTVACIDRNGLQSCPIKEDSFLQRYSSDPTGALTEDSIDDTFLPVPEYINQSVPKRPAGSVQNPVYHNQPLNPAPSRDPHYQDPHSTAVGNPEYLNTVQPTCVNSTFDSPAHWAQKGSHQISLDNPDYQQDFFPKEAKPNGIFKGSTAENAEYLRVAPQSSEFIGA
Chain of Follistatin-related protein 3 (Homo sapiens) (O95633 whole entry, looked up): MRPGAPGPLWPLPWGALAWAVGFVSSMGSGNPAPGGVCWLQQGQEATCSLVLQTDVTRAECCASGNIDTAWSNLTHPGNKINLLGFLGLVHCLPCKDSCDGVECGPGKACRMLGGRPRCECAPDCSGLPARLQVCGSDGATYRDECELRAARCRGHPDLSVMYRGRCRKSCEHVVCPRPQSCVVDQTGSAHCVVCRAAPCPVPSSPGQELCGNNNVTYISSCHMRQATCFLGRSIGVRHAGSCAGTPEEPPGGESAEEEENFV
Chain of Fibroblast growth factor 10 (Homo sapiens) (O15520 whole entry, looked up): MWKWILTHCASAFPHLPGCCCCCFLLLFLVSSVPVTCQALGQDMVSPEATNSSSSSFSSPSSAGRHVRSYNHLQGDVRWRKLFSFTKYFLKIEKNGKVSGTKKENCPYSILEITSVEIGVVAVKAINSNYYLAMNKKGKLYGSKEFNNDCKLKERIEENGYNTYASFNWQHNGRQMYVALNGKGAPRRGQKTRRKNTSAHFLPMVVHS
Chain of Neurogenic locus notch homolog protein 3 (Homo sapiens) (Q9UM47 whole entry, looked up): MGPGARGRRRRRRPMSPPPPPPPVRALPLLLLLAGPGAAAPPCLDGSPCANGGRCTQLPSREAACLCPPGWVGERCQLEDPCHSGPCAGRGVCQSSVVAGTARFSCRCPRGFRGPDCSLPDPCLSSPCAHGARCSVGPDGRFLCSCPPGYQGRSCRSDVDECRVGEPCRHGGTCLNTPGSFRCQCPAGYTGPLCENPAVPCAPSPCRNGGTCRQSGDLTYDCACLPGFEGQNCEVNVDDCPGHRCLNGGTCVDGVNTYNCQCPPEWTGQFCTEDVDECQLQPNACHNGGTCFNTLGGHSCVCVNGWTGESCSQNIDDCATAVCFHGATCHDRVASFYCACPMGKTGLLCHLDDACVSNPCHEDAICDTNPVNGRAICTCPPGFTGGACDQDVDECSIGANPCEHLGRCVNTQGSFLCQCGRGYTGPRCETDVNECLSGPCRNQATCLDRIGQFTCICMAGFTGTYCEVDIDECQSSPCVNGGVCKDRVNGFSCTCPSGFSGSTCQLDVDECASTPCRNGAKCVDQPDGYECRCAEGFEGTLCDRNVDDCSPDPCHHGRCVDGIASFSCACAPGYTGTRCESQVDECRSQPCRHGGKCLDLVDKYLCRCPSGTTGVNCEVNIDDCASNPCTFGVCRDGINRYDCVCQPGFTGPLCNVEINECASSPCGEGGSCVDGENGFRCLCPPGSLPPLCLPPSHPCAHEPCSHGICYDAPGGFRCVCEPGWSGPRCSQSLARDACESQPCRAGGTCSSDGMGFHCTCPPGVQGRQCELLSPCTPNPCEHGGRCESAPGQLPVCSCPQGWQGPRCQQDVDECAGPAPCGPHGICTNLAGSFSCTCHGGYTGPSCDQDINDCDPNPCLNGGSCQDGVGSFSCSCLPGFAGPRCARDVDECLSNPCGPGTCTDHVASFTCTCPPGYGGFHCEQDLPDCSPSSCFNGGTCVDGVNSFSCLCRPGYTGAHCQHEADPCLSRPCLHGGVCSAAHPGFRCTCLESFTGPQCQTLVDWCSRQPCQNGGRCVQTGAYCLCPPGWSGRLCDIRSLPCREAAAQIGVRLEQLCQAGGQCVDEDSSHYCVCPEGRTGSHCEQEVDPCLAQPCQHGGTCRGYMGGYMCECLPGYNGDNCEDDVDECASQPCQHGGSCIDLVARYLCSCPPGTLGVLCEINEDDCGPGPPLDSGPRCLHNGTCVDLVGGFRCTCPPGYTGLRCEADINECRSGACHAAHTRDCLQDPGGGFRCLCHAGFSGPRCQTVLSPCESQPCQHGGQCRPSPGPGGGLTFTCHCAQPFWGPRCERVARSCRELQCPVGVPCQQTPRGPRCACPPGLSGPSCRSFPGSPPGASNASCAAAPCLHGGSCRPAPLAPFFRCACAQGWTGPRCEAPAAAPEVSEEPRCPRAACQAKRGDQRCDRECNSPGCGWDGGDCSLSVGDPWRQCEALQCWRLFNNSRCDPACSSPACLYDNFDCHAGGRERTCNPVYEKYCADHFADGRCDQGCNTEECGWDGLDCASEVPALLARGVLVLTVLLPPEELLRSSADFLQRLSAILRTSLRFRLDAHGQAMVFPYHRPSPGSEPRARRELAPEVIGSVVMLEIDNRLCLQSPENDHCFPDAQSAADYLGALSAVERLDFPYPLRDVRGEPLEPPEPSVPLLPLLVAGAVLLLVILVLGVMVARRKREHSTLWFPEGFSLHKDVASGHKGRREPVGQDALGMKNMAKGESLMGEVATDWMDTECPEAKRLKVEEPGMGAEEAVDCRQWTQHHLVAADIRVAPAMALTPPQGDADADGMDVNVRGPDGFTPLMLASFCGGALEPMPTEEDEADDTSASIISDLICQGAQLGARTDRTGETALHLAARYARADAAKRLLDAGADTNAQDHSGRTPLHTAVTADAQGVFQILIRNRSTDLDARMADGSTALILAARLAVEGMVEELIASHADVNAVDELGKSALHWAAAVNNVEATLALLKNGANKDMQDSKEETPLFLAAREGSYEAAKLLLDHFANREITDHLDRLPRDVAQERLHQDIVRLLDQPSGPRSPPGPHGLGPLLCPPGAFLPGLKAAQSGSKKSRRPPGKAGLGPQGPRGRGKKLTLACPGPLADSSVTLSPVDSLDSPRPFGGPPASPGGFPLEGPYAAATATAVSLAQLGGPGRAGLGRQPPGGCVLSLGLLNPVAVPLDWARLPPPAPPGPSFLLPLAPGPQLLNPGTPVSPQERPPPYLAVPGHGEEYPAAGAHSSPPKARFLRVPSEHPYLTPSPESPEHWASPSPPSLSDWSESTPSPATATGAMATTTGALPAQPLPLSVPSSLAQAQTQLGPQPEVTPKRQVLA
Chain of Dickkopf-related protein 1 (Homo sapiens) (O94907 whole entry, looked up): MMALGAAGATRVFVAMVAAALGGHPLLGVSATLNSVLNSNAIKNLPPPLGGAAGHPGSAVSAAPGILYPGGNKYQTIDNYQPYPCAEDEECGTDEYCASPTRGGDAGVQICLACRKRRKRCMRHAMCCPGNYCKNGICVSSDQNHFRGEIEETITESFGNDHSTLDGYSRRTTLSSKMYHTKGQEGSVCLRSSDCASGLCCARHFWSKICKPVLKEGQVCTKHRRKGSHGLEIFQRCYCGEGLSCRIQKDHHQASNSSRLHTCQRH
Chain of Torsin-1A-interacting protein 2 (Homo sapiens) (Q8NFQ8 whole entry, looked up): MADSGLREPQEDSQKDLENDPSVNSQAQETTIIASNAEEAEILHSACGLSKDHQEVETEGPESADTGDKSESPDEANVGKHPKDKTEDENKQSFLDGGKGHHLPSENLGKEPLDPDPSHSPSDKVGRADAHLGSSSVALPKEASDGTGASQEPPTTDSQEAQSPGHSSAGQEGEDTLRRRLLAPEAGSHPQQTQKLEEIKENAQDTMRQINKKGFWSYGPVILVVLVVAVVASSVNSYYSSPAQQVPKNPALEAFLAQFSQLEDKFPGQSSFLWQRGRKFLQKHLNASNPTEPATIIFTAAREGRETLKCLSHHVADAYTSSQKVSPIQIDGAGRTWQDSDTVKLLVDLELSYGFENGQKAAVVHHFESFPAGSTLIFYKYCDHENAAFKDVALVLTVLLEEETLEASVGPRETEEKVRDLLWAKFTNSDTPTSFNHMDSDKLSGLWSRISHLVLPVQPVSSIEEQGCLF

SMILES	composite z-score [1]	z-score [2]	z-score [3]	z-score [4]	composite z-score [5]	z-score [6]	composite z-score [7]	composite z-score [8]	composite z-score [9]	composite z-score [10]	composite z-score [11]	composite z-score [12]	composite z-score [13]	z-score [14]	composite z-score [15]	composite z-score [16]	composite z-score [17]	composite z-score [18]	composite z-score [19]	composite z-score [20]
COc1ccc(O[C@H]2C=C[C@@H](c3ccccc3)O[C@@H]2COC(=O)N2CCCCC2)cc1	0.38	0.523 (inactive)	-0.897 (inactive)	0.156 (inactive)	-0.616	0.555 (inactive)	0.0116	0.0935	-1.08	-0.0527	-0.0945	-0.173	-0.225	0.757 (inactive)	-0.398	-0.732	0.0392	-0.0999	0.0004	1.42
CCCNC(=O)OC[C@H]1O[C@H](CCON=C2[C@H]3CCn4c(=O)n(-c5ccccc5)c(=O)n4[C@H]3[C@H](O)[C@@H]3O[C@H]23)C=C[C@@H]1Oc1ccc(OC)cc1	0.615	-0.285 (inactive)	0.0063 (inactive)	-0.0824 (inactive)	0.507	0.317 (inactive)	-0.234	0.388	0.242	-0.253	0.357	-0.139	-0.182	-0.374 (inactive)	0.2	0.343	-0.0629	0.493	0.378	0.103
CC=CC1=C(CO)[C@H](O)[C@H]2O[C@H]2[C@H]1O	1.23	0.505 (inactive)	0.317 (inactive)	1.12 (inactive)	-0.0789	0.131 (inactive)	-0.24	0.834	0.67	-0.0382	0.412	-0.346	-0.786	-0.383 (inactive)	0.805	1.23	0.393	0.578	1.07	-0.047
COC(=O)[C@@]1(Cc2ccc(OC)cc2)[C@H]2c3cc(C(=O)N4CCCC4)n(Cc4cc(F)c(F)c(F)c4)c3C[C@H]2CN1C(=O)c1ccccc1	1.25	0.68 (inactive)	1.39 (inactive)	7.41 (inactive)	3.39	-1.19 (inactive)	1.44	-0.131	1.01	1.17	1.08	2.47	1.59	-1.28 (inactive)	1.15	1.3	1.12	1.32	-0.279	0.835
CC(=O)OC[C@H]1O[C@@H](ON=C(C)CCN2CCc3nc(-c4ccccc4)c(-c4ccccc4)cc3C2)[C@H](OC(C)=O)[C@@H](OC(C)=O)[C@@H]1OC(C)=O	1.51	0.0264 (inactive)	-1.03 (inactive)	-3.53 (inactive)	2.27	-0.395 (inactive)	0.0754	0.591	1.09	0.0291	0.625	-0.119	-0.413	0.522 (inactive)	0.917	1.22	0.525	0.979	0.525	-0.0877
